Assay [1] deals with DLD1. In words: cell viability (CellTiter-Glo) relative to plate median (fraction of plate median); higher = more viable cells. As to conditions: 5 µM; treatment time 24 h; reporter: 7TFP. Summed up: (§1)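 On parallel plates, a Tecan F500 reader recorded either firefly luciferase or CellTiterGlo luminescence. The plates held colorectal cancer cells stably transduced with lentiviral TCF/Wnt firefly luciferase reporters (7TFP or TCF4/Wnt), seeded in 384-well format and treated 24 h later with library compounds at a final 5 µM for 24 h. Per-well signals were normalised to the plate median (webcellHTS2, additive, no log transformation), and two independent replicates were averaged.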
(In general: Cellular ATP, detected with luciferase, serves as a proxy for viable cell number.)

For the next assay, the system named is HCT116. The assay is described as above. As to conditions: 5 µM; treatment time 24 h; reporter: TCF4/Wnt. The gist of the method:
as §1

The subject of assay [2] is SW480. Described as above. As to conditions: 5 µM; treatment time 24 h; reporter: 7TFP. Summed up: as §1
Assay [3] concerns DLD1. In words: TCF/Wnt firefly luciferase reporter signal relative to plate median (fraction of plate median); higher = higher Wnt reporter signal. Conditions: 5 µM; treatment time 24 h; reporter: 7TFP. The gist of the method:
as §1
(In general: In a reporter assay the amount or activity of a reporter protein is the signal.)

Assay [4] has as its system SW480. The description is as above. Conditions: 5 µM; treatment time 24 h; reporter: 7TFP. The gist of the method:
as §1

± gives the standard deviation of the averaged measurements.

Turning to `CCCSc1ccc2[nH]c(NC(=O)OC)nc2c1`, the cell viability is 0.966 ± 0.039 in the assay on DLD1 [1], 0.893 ± 0.17 in the assay on HCT116 and 0.986 ± 0.016 in the assay with SW480 [2]. Also, the “TCF/Wnt firefly luciferase reporter signal” value in the assay on DLD1 [3] was determined as 1.1 ± 0.028; in the assay on SW480 [4], 1.04 ± 0.1.
On the same counts, the results for `C=C1c2c(Cl)ccc(O)c2C(=O)C2=C(O)[C@]3(O)C(=O)C(C(N)=O)=C(O)[C@@H](N(C)C)[C@@H]3[C@@H](O)[C@H]12.O=C(O)c1cc(S(=O)(=O)O)ccc1O` are 1.05 ± 0.021, 1.02 ± 0.042, 1.005 ± 0.0071, 1.05 ± 0.25 and 0.893 ± 0.062.
With `C=C(CC)C(=O)c1ccc(OCC(=O)O)c(Cl)c1Cl`, the cell viability in the assay with DLD1 [1] came out at 1.01 ± 0.046; in the assay with HCT116, 1.01 ± 0.046; in the assay on SW480 [2], 1.03 ± 0.05. The “TCF/Wnt firefly luciferase reporter signal” value in the assay on DLD1 [3] is 1.11 ± 0.11; in the assay on SW480 [4], 1.095 ± 0.0071.
For the compound `N=C(N)c1ccc(OCCCCCOc2ccc(C(=N)N)cc2)cc1`, the cell viability in the assay on DLD1 [1] turned out to be 0.93 ± 0.21; in the assay on HCT116, 0.9365 ± 0.0078; with SW480 [2], 1.01 ± 0.014. Moreover, the “TCF/Wnt firefly luciferase reporter signal” value was 1.035 ± 0.0071 in the assay with DLD1 [3] and 0.795 ± 0.013 with SW480 [4].
The matching figures for `Cc1c(NC(C)C)c(=O)n(-c2ccccc2)n1C`: 1.01 ± 0.014, 1.05 ± 0.15, 1.03 ± 0.045, 0.95 ± 0.21 and 0.942 ± 0.0014.
On to `OCc1c[nH]c2ccccc12`, for which the cell viability in the assay on DLD1 [1] turned out to be 1.01; in the assay with HCT116, 0.93 ± 0.03; in the assay with SW480 [2], 0.948 ± 0.042. In addition, the “TCF/Wnt firefly luciferase reporter signal” value was determined as 1.06 ± 0.064 in the assay with DLD1 [3] and 0.992 ± 0.026 in the assay with SW480 [4].
Turning to `Nc1ccc(S(=O)(=O)Nc2ccc(Cl)nn2)cc1`, the cell viability was determined as 1.06 ± 0.096 in the assay with DLD1 [1], 1.03 ± 0.035 in the assay with HCT116 and 1.08 ± 0.05 with SW480 [2]. Also, the “TCF/Wnt firefly luciferase reporter signal” value in the assay on DLD1 [3] was determined as 0.954 ± 0.028; in the assay with SW480 [4], 1.09 ± 0.042.
The matching figures for `CNC1(C)C2CCC(C2)C1(C)C` (stereo not given): 0.844 ± 0.018, 0.972 ± 0.11, 0.924 ± 0.038, 1.05 ± 0.021 and 0.904 ± 0.054.
`CC(C)(O)CC[C@@H](O)[C@](C)(O)[C@H]1CC[C@@]2(O)C3=CC(=O)[C@@H]4C[C@@H](O)[C@@H](O)C[C@]4(C)[C@H]3CC[C@]12C`: the cell viability in the assay with DLD1 [1] is 0.977 ± 0.021; with HCT116 it was 1.08 ± 0.042; in the assay on SW480 [2], 1.01. The figures for the “TCF/Wnt firefly luciferase reporter signal” value in the assay on DLD1 [3] and with SW480 [4] were 1.1 ± 0.21 and 1.14 ± 0.064, respectively.
For `Cc1c2oc3c(C)ccc(C(=O)N[C@@H]4C(=O)N[C@H](C(C)C)C(=O)N5CCC[C@H]5C(=O)N(C)CC(=O)N(C)[C@@H](C(C)C)C(=O)O[C@@H]4C)c3nc-2c(C(=O)N[C@@H]2C(=O)N[C@H](C(C)C)C(=O)N3CCC[C@H]3C(=O)N(C)CC(=O)N(C)[C@@H](C(C)C)C(=O)O[C@@H]2C)c(N)c1=O`, the cell viability with DLD1 [1] is 1.06 ± 0.071; in the assay with HCT116, 0.601 ± 0.18; with SW480 [2], 1.31 ± 0.035. The results for the “TCF/Wnt firefly luciferase reporter signal” value with DLD1 [3] and in the assay with SW480 [4] were 0.612 ± 0.11 and 0.802 ± 0.039, respectively.
In the case of `Cc1cc(O)c2c3c(ccc2c1)C(=O)c1c(O)cccc1C3=O` [Tetrangulol], the figures for the cell viability with DLD1 [1], with HCT116 and in the assay on SW480 [2] were 1.02 ± 0.065, 0.985 ± 0.018 and 0.972 ± 0.015, respectively. Besides, the “TCF/Wnt firefly luciferase reporter signal” value in the assay with DLD1 [3] is 0.978 ± 0.023; in the assay with SW480 [4] it was 0.974 ± 0.035.
On the same counts, the results for `Cc1ccccc1OCC(O)CO` (stereo not given) are 0.958 ± 0.042, 0.983 ± 0.0099, 0.999 ± 0.03, 1.02 ± 0.15 and 1.04 ± 0.014.
The matching figures for `C=CCCCCCCCCCCCC(O)CC(O)CO` (stereo not given): 1.1 ± 0.099, 1.05 ± 0.11, 1.05 ± 0.05, 0.964 ± 0.05 and 1.03 ± 0.042.

The record behind these values is the supplement of paper PMC6522484.
